In ChEMBL document CHEMBL3988442, “University of Dundee, Small-Polar-MMV Screening Library” (2021):
For some assays here: Measured potencies and affinities stand elsewhere.

How the values were obtained:
Set-up in all cases: scale not given: direction of the effect not stated beside the values
[1] = target: Protein translocase subunit SecA (Escherichia coli (strain K12)) (UniProt P10408); experiment: Assay to Identify E. coli SecA ATPase Inhibitors; type: functional; details: 30 µM
[2] = target: T1, Ubiquitin-activating enzyme e1, putative (Leishmania donovani (strain BPK282A1)) (UniProt E9BSI1); experiment: Leishmania donovani Ubiquitin Activating Enzyme (LdE1); type: functional; details: 30 µM
T1 sequence (whole entry): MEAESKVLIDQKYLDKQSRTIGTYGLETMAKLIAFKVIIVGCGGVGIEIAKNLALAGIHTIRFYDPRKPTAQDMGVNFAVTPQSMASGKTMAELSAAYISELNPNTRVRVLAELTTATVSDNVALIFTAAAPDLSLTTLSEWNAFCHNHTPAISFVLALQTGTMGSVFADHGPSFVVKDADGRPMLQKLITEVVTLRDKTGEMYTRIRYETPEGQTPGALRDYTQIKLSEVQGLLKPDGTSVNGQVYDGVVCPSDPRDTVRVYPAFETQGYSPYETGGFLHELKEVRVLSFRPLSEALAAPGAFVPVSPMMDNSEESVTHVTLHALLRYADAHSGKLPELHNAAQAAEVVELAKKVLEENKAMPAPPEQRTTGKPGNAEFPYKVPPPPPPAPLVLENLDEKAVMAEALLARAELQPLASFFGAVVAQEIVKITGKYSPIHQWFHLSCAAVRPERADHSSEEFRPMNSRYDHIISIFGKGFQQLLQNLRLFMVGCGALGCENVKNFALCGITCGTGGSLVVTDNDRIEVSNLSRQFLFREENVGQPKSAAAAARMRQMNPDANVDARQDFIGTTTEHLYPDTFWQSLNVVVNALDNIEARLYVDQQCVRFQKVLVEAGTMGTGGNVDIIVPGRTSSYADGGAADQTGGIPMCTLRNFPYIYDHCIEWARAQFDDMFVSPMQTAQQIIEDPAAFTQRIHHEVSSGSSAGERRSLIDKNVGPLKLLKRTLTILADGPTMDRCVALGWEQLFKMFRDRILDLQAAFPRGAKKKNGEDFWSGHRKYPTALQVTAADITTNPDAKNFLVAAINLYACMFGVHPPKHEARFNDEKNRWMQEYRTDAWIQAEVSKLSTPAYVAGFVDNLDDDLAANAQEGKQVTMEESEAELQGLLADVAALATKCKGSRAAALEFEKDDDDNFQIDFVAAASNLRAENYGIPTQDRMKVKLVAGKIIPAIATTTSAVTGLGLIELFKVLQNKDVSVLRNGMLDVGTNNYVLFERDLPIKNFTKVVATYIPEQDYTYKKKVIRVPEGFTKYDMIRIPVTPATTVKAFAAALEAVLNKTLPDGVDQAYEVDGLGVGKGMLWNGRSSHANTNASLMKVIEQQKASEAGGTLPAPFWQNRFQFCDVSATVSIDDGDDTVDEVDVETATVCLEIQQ

[3] = target: AMP-activated protein kinase, AMPK (Homo sapiens) (UniProt P54646+O43741+P54619+Q9UGJ0+Q9Y478+Q13131+Q9UGI9); experiment: AMP-dependent Kinase enzyme assay. An in vitro enzyme assay that detects ADP turnover that is directly proportional to AMPK activity. This uses naive AMPK that is activated during the assay with MK-8722; type: functional; details: 30 µM
[4] = target: Sialic acid-binding Ig-like lectin 9 (Homo sapiens) (UniProt Q9Y336); experiment: Hs-Siglec9 ALPHAscreen SOP 20170721; details: 10 µM
Chain of Sialic acid-binding Ig-like lectin 9 (Homo sapiens) (Q9Y336 whole entry): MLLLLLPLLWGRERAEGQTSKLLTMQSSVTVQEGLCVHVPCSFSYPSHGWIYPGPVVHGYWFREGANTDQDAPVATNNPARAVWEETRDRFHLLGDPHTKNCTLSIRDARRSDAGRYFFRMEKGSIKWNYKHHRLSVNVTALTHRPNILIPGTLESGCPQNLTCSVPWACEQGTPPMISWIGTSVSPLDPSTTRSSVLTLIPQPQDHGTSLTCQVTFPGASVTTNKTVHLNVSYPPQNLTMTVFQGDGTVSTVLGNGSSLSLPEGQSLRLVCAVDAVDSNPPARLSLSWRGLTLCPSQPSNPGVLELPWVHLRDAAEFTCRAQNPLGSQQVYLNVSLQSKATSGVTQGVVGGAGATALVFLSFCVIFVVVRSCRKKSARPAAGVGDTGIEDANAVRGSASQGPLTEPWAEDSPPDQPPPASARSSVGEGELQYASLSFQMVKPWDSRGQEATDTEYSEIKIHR

Trypanosoma cruzi = experiment: Trypanosoma cruzi phosphomannomutase and mannose-1-phosphate guanylyltransferase assay; type: functional; details: 10 µM
[5] = target: T2, Arginase-2, mitochondrial (Homo sapiens) (UniProt P78540); experiment: in vitro enzyme assay to detect the production of urea directly proportional to the activity of Arginase II; type: functional; details: 33.3 µM; further: in the data most compounds retested in dose-response had high values
T2 sequence (whole entry): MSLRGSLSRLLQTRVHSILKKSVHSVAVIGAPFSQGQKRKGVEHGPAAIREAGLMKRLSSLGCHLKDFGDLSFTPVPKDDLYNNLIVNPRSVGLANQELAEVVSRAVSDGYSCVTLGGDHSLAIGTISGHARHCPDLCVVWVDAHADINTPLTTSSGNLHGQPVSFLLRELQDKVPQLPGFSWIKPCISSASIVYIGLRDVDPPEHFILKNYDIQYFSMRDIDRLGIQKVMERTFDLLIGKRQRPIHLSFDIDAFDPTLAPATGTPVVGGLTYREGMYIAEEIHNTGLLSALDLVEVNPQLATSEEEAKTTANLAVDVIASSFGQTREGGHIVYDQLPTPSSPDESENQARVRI

[6] = target: T3, Proteasome subunit beta (Trypanosoma cruzi) (UniProt O96673); experiment: Trypanosoma cruzi proteasome chymotrypsin-like activity (TcProtChymo) assay.; further: in the data most compounds retested in dose-response had high values; type: functional; details: 9.37 µM
T3 sequence (whole entry): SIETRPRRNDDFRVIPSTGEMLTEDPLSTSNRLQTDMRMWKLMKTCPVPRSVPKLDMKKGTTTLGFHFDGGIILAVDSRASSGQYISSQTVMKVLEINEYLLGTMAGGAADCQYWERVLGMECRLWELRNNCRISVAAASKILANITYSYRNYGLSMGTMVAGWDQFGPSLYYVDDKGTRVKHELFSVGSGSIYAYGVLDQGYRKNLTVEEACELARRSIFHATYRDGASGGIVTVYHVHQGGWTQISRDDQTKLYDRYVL

Homo sapiens = species: Homo sapiens; experiment: To identify inhibition of the IFN signalling (Jak-Stat) pathway via expression of an eGFP reporter gene under the control of an IFN-stimulated response element (ISRE) containing MxA promoter.; type: functional; details: 30 µM
[7] = target: T4, Tyrosyl-tRNA synthetase, putative (Trypanosoma cruzi (strain CL Brener)) (UniProt Q4DSP6); experiment: Trypanosoma cruzi tyrosyl tRNA synthetase (TcYRS) _High Tyrosine SOP; type: functional; details: 30 µM; further: in the data most compounds retested in dose-response had high values
T4 sequence (whole entry): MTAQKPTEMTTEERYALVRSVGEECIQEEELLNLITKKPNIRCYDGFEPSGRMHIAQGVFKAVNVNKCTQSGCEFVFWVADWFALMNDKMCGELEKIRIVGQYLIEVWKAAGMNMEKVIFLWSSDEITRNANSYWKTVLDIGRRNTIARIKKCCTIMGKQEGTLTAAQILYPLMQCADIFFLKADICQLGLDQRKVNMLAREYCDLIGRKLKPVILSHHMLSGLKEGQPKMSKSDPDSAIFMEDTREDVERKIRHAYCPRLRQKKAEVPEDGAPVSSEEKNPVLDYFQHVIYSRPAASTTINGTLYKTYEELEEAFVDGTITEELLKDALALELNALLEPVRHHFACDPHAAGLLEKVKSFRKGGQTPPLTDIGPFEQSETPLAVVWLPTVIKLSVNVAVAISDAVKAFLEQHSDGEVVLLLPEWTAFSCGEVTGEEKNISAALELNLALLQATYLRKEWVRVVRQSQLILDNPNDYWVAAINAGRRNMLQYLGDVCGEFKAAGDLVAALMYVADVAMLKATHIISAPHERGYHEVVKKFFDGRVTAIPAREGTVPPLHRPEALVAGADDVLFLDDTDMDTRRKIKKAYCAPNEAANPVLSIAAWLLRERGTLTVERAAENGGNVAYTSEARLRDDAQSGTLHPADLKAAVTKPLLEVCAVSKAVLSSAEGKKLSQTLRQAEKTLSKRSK

[8] = target: T4, Tyrosyl-tRNA synthetase, putative (Trypanosoma cruzi (strain CL Brener)); experiment: Trypanosoma cruzi tyrosyl tRNA synthetase (TcYRS) SOP; type: functional; details: 30 µM
[9] = target: Chromo domain-containing protein 1 (Saccharomyces cerevisiae (strain ATCC 204508 / S288c) (Baker's yeast)) (UniProt P32657); experiment: ScCHD-1 Enzyme Inhibition Assay; type: functional; details: 30 µM; further: in the data most compounds retested in dose-response had high values
Chain of Chromo domain-containing protein 1 (Saccharomyces cerevisiae (strain ATCC 204508 / S288c) (Baker's yeast)) (P32657 whole entry, the tested form may be a part): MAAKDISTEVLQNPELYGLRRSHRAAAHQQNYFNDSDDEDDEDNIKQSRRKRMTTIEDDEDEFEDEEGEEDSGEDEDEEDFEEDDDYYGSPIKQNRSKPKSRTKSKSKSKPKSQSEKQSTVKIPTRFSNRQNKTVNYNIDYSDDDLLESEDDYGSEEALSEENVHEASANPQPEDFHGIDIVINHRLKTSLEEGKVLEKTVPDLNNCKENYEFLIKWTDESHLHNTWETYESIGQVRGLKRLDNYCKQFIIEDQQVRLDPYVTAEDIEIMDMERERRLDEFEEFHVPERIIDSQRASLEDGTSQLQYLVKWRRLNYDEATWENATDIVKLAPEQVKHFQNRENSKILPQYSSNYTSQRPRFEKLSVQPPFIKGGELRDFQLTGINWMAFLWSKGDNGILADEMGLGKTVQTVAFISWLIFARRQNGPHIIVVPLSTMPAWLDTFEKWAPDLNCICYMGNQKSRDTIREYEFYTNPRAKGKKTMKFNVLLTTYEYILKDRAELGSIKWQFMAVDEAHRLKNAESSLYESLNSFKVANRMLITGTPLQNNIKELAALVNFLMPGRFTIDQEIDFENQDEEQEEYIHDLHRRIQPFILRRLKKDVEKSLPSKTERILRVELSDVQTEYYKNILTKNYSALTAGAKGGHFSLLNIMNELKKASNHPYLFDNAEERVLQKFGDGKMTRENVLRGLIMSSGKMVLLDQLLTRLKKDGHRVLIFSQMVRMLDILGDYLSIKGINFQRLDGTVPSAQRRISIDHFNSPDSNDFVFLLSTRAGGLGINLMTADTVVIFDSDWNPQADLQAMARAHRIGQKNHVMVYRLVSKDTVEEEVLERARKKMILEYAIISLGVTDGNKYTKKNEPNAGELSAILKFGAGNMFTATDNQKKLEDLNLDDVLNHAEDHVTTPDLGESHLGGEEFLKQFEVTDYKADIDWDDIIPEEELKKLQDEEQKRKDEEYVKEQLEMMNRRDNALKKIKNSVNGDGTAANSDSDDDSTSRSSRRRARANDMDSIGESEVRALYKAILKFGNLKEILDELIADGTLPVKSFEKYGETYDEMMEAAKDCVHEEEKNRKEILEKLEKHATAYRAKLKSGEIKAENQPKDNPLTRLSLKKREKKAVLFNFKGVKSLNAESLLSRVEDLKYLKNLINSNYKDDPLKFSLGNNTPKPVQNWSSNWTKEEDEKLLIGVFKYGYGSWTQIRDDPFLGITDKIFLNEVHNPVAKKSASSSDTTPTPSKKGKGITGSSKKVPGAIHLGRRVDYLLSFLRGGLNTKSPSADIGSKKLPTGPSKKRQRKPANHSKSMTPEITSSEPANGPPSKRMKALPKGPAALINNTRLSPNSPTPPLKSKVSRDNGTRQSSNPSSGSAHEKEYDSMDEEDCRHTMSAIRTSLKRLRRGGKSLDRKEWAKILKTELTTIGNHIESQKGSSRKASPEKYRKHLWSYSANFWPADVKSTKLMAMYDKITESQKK

Chain of Protein translocase subunit SecA (Escherichia coli (strain K12)) (P10408 whole entry): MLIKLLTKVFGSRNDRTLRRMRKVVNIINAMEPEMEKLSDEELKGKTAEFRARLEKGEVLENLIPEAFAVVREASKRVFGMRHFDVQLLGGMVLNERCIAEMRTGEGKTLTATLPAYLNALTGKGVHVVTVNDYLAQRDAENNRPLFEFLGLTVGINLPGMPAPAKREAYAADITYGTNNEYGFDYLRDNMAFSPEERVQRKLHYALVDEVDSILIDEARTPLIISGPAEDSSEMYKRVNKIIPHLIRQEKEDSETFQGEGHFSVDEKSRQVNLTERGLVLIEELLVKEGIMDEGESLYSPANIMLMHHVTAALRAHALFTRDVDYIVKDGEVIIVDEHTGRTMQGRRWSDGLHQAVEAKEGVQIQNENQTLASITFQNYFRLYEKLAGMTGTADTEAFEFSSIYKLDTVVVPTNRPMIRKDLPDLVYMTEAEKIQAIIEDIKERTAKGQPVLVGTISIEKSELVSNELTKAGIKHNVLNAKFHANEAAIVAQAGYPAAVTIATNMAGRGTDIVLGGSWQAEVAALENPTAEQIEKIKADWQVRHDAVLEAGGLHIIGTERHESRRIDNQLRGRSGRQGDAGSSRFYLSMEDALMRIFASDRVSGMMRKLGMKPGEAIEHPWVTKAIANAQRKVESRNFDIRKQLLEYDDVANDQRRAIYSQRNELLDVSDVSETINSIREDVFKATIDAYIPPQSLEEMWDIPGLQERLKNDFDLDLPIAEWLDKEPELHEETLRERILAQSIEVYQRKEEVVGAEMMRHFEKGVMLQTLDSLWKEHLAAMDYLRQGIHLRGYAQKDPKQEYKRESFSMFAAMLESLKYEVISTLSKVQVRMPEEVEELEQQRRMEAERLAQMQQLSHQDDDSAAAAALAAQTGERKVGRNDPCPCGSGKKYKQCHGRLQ

CC(C)C(=O)N1CCCC(c2cc(C(F)F)n3ncnc3n2)C1 (centres undefined)
Percent Effect [1]: -6.98%
Percent Effect [2]: 4.05%
Percent Effect [3]: 6.16%
Percent Effect [4]: -5.54%
Percent Effect (Trypanosoma cruzi): -4.94%
Percent Effect [5]: -6.73%
Percent Effect [6]: 4.21%
Percent Effect (Homo sapiens): 18%
Percent Effect [7]: -3.23%
Percent Effect [8]: 1.3%
Percent Effect [9]: -0.33%

CCCN1CCN(C(=O)c2cnccn2)[C@H]2CS(=O)(=O)C[C@H]21
Percent Effect [1]: -2.77%
Percent Effect [2]: 2.7%
Percent Effect [3]: -5.74%
Percent Effect [4]: 30.7%
Percent Effect (Trypanosoma cruzi): 3.86%
Percent Effect [5]: 2.38%
Percent Effect [6]: 2.93%
Percent Effect (Homo sapiens): 6.26%
Percent Effect [7]: 4.76%
Percent Effect [8]: 12.2%
Percent Effect [9]: -5.99%

Cc1cnc(N2CC3(CCN(C(=O)c4ccoc4)C3)C2)nc1
Percent Effect [1]: -4.42%
Percent Effect [2]: 5.2%
Percent Effect [3]: 2.7%
Percent Effect [4]: 2.78%
Percent Effect (Trypanosoma cruzi): -3.64%
Percent Effect [5]: -30.3%
Percent Effect [6]: 15%
Percent Effect (Homo sapiens): 1.13%
Percent Effect [7]: 0%
Percent Effect [8]: 1.24%
Percent Effect [9]: -4.73%

Cc1ccc(NC(=O)N2CCC(NC(=O)c3ccc(C)o3)CC2)cc1
Percent Effect [1]: -4.11%
Percent Effect [2]: 15.6%
Percent Effect [3]: 3.14%
Percent Effect [4]: 4.46%
Percent Effect (Trypanosoma cruzi): 2.45%
Percent Effect [5]: 0.632%
Percent Effect [6]: 6.39%
Percent Effect (Homo sapiens): 8.38%
Percent Effect [7]: 8.57%
Percent Effect [8]: 23.5%
Percent Effect [9]: -10.9%
